# Calls of active or inactive are those of the source. The calls were made as follows: active = hit-call score of the fitted dose curve at least 0.9, where 1 is the maximum; inactive = score below 0.9.
# Columns and labels:
# Details in all cases: mRNA level, 48 h; actives raise or lower the signal
# [1] = read-out: Cytochrome P450 (CYP24A1), CYP24A1 (gene 1591); assay: LTEA_HepaRG_CYP24A1: Life Technologies and Expression Analysis (LTEA) Assay for Cytochrome P450 (CYP24A1) using HepaRG (AID 2283478)
# In short: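 mRNA of CYP24A1 quantified by TaqMan qRT-PCR (ACTB/GAPDH/POLR2A normalization) after 48 h chemical exposure of HepaRG cells, top concentration 100 uM, half-log steps, 0.5% DMSO vehicle, duplicates. Curves fitted bidirectionally against DMSO baseline.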
# [2] = read-out: Cytochrome P450 (CYP1A2), CYP1A2 (gene 1544); assay: LTEA_HepaRG_CYP1A2: Life Technologies and Expression Analysis (LTEA) Assay for Cytochrome P450 (CYP1A2) using HepaRG (AID 2283479)
# In short: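 CYP1A2 transcript measured by TaqMan qRT-PCR against three housekeeping genes after 48-hour chemical exposure of HepaRG cells. Eight-point half-log series topping at 100 uM in 0.5% DMSO, duplicates; gain or loss fitted relative to vehicle.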
# [3] = read-out: Cytochrome P450 (CYP2B6), CYP2B6 (gene 1555); assay: LTEA_HepaRG_CYP2B6: Life Technologies and Expression Analysis (LTEA) Assay for Cytochrome P450 (CYP2B6) using HepaRG (AID 2283481)
# In short: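 CYP2B6 transcript level quantified by qRT-PCR against three housekeeping genes, fitted bidirectionally relative to DMSO. HepaRG cultures received chemicals for 48 h, 8-point half-log series from 100 uM in 0.5% DMSO, duplicate wells, serum-free induction medium.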
# CYP2C8 (gene 1558) = assay: LTEA_HepaRG_CYP2C8: Life Technologies and Expression Analysis (LTEA) Assay for CYP2C8 using HepaRG (AID 2283483)
# In short: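 CYP2C8 expression measured by TaqMan qRT-PCR and normalized to three housekeeping genes. HepaRG cultures were treated for 48 h with an eight-point half-log series topping at 100 uM, vehicle 0.5% DMSO, duplicates; fitted both directions against DMSO.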
# CYP2C9 (gene 1559) = assay: LTEA_HepaRG_CYP2C9: Life Technologies and Expression Analysis (LTEA) Assay for CYP2C9 using HepaRG (AID 2283484)
# In short: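 CYP2C9 transcript level, quantified by TaqMan qRT-PCR against three housekeeping genes, was fitted bidirectionally relative to 0.5% DMSO. HepaRG cultures were treated 48 h, in duplicate, at eight half-log concentrations topping at 100 uM.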
# CYP2E1 (gene 1571) = assay: LTEA_HepaRG_CYP2E1: Life Technologies and Expression Analysis (LTEA) Assay for CYP2E1 using HepaRG (AID 2283485)
# In short: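 CYP2E1 transcript measured by Fluidigm qRT-PCR against three housekeeping genes in human HepaRG cells treated 48 h (top 100 uM, half-log steps, 0.5% DMSO vehicle). Gain or loss fitted relative to DMSO baseline.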
# CYP4A11 (gene 1579) = assay: LTEA_HepaRG_CYP4A11: Life Technologies and Expression Analysis (LTEA) Assay for CYP4A11 using HepaRG (AID 2283486)
# In short: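 Readout is CYP4A11 transcript level by qRT-PCR, normalized to three housekeeping genes and fitted bidirectionally against 0.5% DMSO. Human HepaRG cells were treated 48 h, in duplicate, with an 8-point half-log series topping at 100 uM.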
# [4] = read-out: Cytochrome P450 3A4 (Homo sapiens) (UniProt P08684); assay: LTEA_HepaRG_CYP3A4: Life Technologies and Expression Analysis (LTEA) Assay for CYP3A4 using HepaRG (AID 2283487)
# In short: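 Differentiated HepaRG cells in serum-free induction medium exposed in duplicate for 48 h to 8 half-log concentrations up to 100 uM in 0.5% DMSO. CYP3A4 mRNA measured by qRT-PCR normalized to ACTB, GAPDH and POLR2A; bidirectional fit versus DMSO.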
# [5] = read-out: Pro-epidermal growth factor (Homo sapiens) (UniProt P01133); assay: LTEA_HepaRG_EGF: Life Technologies and Expression Analysis (LTEA) Assay for Epidermal growth factor (EGF) using HepaRG (AID 2283489)
# In short: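 EGF transcript measured by Fluidigm TaqMan qRT-PCR with three housekeeping genes for normalization, 48 h after dosing HepaRG cultures in duplicate (top 100 uM, half-log steps, 0.5% DMSO vehicle). Gain or loss relative to DMSO fitted.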
# [6] = read-out: Early growth response protein 1 (EGR1) transcription factor, EGR1 (gene 1958); assay: LTEA_HepaRG_EGR1: Life Technologies and Expression Analysis (LTEA) Assay for Early growth response protein 1 (EGR1) transcription factor using HepaRG (AID 2283490)
# In short: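 EGR1 transcript levels quantified by qRT-PCR (Fluidigm arrays) against three housekeeping genes after 48 h chemical exposure of HepaRG cells. Eight-point half-log series topping at 100 uM, 0.5% DMSO vehicle, analyzed for gain or loss.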
# [7] = read-out: Ezrin (EZR), EZR (gene 7430); assay: LTEA_HepaRG_EZR: Life Technologies and Expression Analysis (LTEA) Assay for Ezrin (EZR) using HepaRG (AID 2283491)
# In short: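 Differentiated human HepaRG cells, 48 h after plating, were exposed in serum-free induction medium for 48 hours to eight half-log concentrations up to 100 uM in 0.5% DMSO. EZR mRNA was measured by TaqMan qRT-PCR, normalized to ACTB, GAPDH and POLR2A, and fitted bidirectionally against DMSO.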
# [8] = read-out: Cytochrome P450 3A7 (Homo sapiens) (UniProt P24462); assay: LTEA_HepaRG_CYP3A7: Life Technologies and Expression Analysis (LTEA) Assay for CYP3A7 using HepaRG (AID 2283492)
# In short: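 CYP3A7 transcript measured by qRT-PCR (ACTB, GAPDH, POLR2A normalization) after 48 h chemical exposure of HepaRG cells in duplicate. Eight half-log concentrations, maximum 100 uM, 0.5% DMSO vehicle; bidirectional curve fitting against DMSO baseline.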
# CYP3A5 (gene 1577) = assay: LTEA_HepaRG_CYP3A5: Life Technologies and Expression Analysis (LTEA) Assay for CYP3A5 using HepaRG (AID 2283493)
# In short: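 mRNA levels were quantified by qRT-PCR on Fluidigm arrays and normalized to three housekeeping genes. Differentiated HepaRG cells received 48 h exposure (top 100 uM, half-log steps, 0.5% DMSO vehicle, duplicate); bidirectional fitting versus DMSO.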
# [9] = read-out: Fatty Acid-Binding Protein 1 (FABP1), FABP1 (gene 2168); assay: LTEA_HepaRG_FABP1: Life Technologies and Expression Analysis (LTEA) Assay for Fatty Acid-Binding Protein 1 (FABP1) using HepaRG (AID 2283494)
# In short: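 FABP1 expression by TaqMan qRT-PCR, normalised to three housekeeping genes, in HepaRG cells after 48 h chemical treatment. Eight-point half-log series topping at 100 uM in 0.5% DMSO, duplicates; gain or loss fitted relative to vehicle.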
# [10] = read-out: Cytochrome P450 4A22 (Homo sapiens) (UniProt Q5TCH4); assay: LTEA_HepaRG_CYP4A22: Life Technologies and Expression Analysis (LTEA) Assay for Cytochrome P450 4A22 (CYP4A22) using HepaRG (AID 2283495)
# In short: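 Gene expression measured by qRT-PCR against three housekeeping genes (ACTB, GAPDH, POLR2A), with gain or loss fitted relative to 0.5% DMSO vehicle. HepaRG cultures received 48 h chemical treatment, top concentration 100 uM, half-log steps, duplicate wells.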
# [11] = read-out: Cytochrome P450 7A1 (Homo sapiens) (UniProt P22680); assay: LTEA_HepaRG_CYP7A1: Life Technologies and Expression Analysis (LTEA) Assay for Cytochrome P450 7A1 (CYP7A1) using HepaRG (AID 2283496)
# In short: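 HepaRG, 48 h exposure, 8-pt half-log series from 100 uM, 0.5% DMSO vehicle, duplicates. Readout: TaqMan qRT-PCR mRNA vs three housekeeping genes; bidirectional curve fit against DMSO baseline.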
# [12] = read-out: Glutathione S-Transferase (GSTA2), GSTA2 (gene 2939); assay: LTEA_HepaRG_GSTA2: Life Technologies and Expression Analysis (LTEA) Assay for Glutathione S-Transferase (GSTA2) using HepaRG (AID 2283497)
# In short: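 GSTA2 transcript levels came from Fluidigm TaqMan qRT-PCR normalized to three housekeeping genes, fitted in both directions against DMSO. HepaRG cultures received chemicals for 48 h in serum-free induction medium (0.5% DMSO), 8 half-log concentrations up to 100 uM, duplicate.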
# [13] = read-out: DNA damage-inducible transcript 3 (DDIT3), DDIT3 (gene 1649); assay: LTEA_HepaRG_DDIT3: Life Technologies and Expression Analysis (LTEA) Assay for DNA damage-inducible transcript 3 (DDIT3) using HepaRG (AID 2283488)
# In short: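 DDIT3 transcript was quantified by qRT-PCR with ACTB/GAPDH/POLR2A normalization after 48 h chemical treatment of differentiated HepaRG cells in 0.5% DMSO. Dosing was eight-point, half-log, top 100 uM, duplicate wells. Curves fitted bidirectionally versus DMSO.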
# Cytochrome P450 3A4 (Homo sapiens), sequence (P08684 whole entry, looked up): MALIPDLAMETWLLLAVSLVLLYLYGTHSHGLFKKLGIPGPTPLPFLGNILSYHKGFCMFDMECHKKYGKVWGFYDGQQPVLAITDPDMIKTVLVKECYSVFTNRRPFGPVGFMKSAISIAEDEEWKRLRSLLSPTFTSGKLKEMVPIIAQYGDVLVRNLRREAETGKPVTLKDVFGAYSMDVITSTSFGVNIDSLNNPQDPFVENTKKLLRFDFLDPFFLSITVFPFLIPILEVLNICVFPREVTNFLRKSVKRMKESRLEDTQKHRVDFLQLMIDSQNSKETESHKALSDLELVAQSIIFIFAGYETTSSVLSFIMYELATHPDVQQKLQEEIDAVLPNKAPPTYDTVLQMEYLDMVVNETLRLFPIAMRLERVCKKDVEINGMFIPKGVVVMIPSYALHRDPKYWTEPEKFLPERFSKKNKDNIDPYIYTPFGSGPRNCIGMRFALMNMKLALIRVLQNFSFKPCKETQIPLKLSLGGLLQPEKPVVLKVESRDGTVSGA
# Cytochrome P450 3A7 (Homo sapiens), sequence (P24462 whole entry, looked up): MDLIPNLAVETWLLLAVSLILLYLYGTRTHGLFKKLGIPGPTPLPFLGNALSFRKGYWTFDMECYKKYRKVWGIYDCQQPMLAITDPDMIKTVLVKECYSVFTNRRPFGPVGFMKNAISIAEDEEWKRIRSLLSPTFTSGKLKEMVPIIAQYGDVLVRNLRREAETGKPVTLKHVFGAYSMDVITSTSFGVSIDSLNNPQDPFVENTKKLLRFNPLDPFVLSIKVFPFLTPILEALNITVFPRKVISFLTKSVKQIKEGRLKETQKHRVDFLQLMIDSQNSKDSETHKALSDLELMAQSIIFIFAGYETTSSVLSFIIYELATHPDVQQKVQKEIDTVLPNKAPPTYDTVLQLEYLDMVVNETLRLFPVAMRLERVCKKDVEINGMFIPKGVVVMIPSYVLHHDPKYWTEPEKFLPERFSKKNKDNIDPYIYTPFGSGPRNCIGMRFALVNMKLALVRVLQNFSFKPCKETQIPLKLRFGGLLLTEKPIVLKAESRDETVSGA
compound,measurement,setting,value
CCC(C)OC(=O)N1CCCCC1CCO (configuration not stated),outcome,[1],inactive
same,outcome,[2],inactive
same,AC50,[3],35 µM (active)
same,outcome,CYP2C8 (gene 1558),inactive
same,AC50,CYP2C9 (gene 1559),4.74 µM (active)
same,outcome,CYP2E1 (gene 1571),inactive
same,outcome,CYP4A11 (gene 1579),inactive
same,AC50,[4],50 µM (active)
same,outcome,[5],inactive
same,outcome,[6],inactive
same,outcome,[7],inactive
same,outcome,[8],inactive
same,outcome,CYP3A5 (gene 1577),inactive
same,outcome,[9],inactive
same,outcome,[10],inactive
same,outcome,[11],inactive
same,outcome,[12],inactive
N[C@@H](Cc1cc(I)c(Oc2ccc(O)c(I)c2)c(I)c1)C(=O)O,outcome,[1],inactive
same,AC50,[3],40 µM (active)
same,AC50,CYP2C8 (gene 1558),46.8 µM (active)
same,AC50,CYP2E1 (gene 1571),0.00253 µM (active)
same,AC50,CYP4A11 (gene 1579),7.94 µM (active)
same,outcome,[5],inactive
same,outcome,[6],inactive
same,outcome,[7],inactive
same,AC50,[9],40 µM (active)
same,AC50,[10],0.00445 µM (active)
same,AC50,[11],40 µM (active)
same,AC50,[12],58.3 µM (active)
CC(=O)[C@H]1CC[C@H]2[C@@H]3CCC4=CC(=O)CC[C@]4(C)[C@H]3CC[C@]12C,outcome,[1],inactive
same,AC50,[2],25.4 µM (active)
same,AC50,[3],32.6 µM (active)
same,AC50,CYP2C8 (gene 1558),37.2 µM (active)
same,AC50,CYP2C9 (gene 1559),38.5 µM (active)
same,AC50,CYP2E1 (gene 1571),25.7 µM (active)
same,AC50,CYP4A11 (gene 1579),31.1 µM (active)
same,AC50,[4],36 µM (active)
same,AC50,[5],82 µM (active)
same,AC50,[6],50 µM (active)
same,outcome,[7],inactive
same,AC50,[8],30.1 µM (active)
same,AC50,CYP3A5 (gene 1577),84.6 µM (active)
same,AC50,[9],35.8 µM (active)
same,AC50,[10],31.1 µM (active)
same,AC50,[11],26.8 µM (active)
same,AC50,[12],34.5 µM (active)
O=C(O)c1ccccc1,outcome,[1],inactive
same,outcome,[2],inactive
same,outcome,[3],inactive
same,outcome,CYP2C8 (gene 1558),inactive
same,outcome,CYP2C9 (gene 1559),inactive
same,outcome,CYP2E1 (gene 1571),inactive
same,outcome,CYP4A11 (gene 1579),inactive
same,outcome,[4],inactive
same,outcome,[13],inactive
same,outcome,[5],inactive
same,outcome,[6],inactive
same,outcome,[7],inactive
same,outcome,[8],inactive
same,outcome,CYP3A5 (gene 1577),inactive
same,outcome,[9],inactive
same,outcome,[10],inactive
same,outcome,[11],inactive
same,outcome,[12],inactive
c1ccc(Nc2ccccc2)cc1,outcome,[1],inactive
same,outcome,[2],inactive
same,AC50,[3],24.9 µM (active)
same,outcome,CYP2C8 (gene 1558),inactive
same,outcome,CYP2E1 (gene 1571),inactive
same,outcome,CYP4A11 (gene 1579),inactive
same,outcome,[4],inactive
same,outcome,[5],inactive
same,outcome,[6],inactive
same,outcome,[7],inactive
same,outcome,[8],inactive
same,outcome,CYP3A5 (gene 1577),inactive
same,outcome,[9],inactive
same,outcome,[10],inactive
same,outcome,[11],inactive
same,outcome,[12],inactive
CCCCCOC(=O)COc1cc(N2C(=O)C3=C(CCCC3)C2=O)c(F)cc1Cl,AC50,[1],0.00316 µM (active)
same,outcome,[2],inactive
same,AC50,[3],25.9 µM (active)
same,outcome,CYP2C8 (gene 1558),inactive
same,outcome,CYP2C9 (gene 1559),inactive
same,outcome,CYP2E1 (gene 1571),inactive
same,outcome,CYP4A11 (gene 1579),inactive
same,AC50,[4],28 µM (active)
same,outcome,[5],inactive
same,outcome,[6],inactive
same,outcome,[7],inactive
same,outcome,[8],inactive
same,outcome,CYP3A5 (gene 1577),inactive
same,outcome,[9],inactive
same,outcome,[10],inactive
same,outcome,[11],inactive
same,outcome,[12],inactive

# From PubChem BioAssay (EPA / NIEHS)
